From PubChem BioAssay (NCI)
The panel holds about 83,000 compounds, 20% with a hit somewhere; the sample as a whole holds those more often.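 96-well plates, one dose, 48 hours. Percent growth reported; active if below 10.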 Unmarked numbers belong to inactive results. Calls of active or inactive are those of the source.

Experiments:
Experiment in all cases: NCI-60 one-dose screen, 48 h (100 = growth as untreated, 0 = no growth, -100 = all killed)
Conditions in all cases: 10 µM unless noted
[1] = system: SK-MEL-2 melanoma
[2] = system: EKVX NSCLC
[3] = system: SN12C renal
[4] = system: UO-31 renal
[5] = system: TK-10 renal
[6] = system: ACHN renal
[7] = system: CAKI-1 renal
[8] = system: A498 renal
[9] = system: CCRF-CEM leukemia
[10] = system: MOLT-4 leukemia
[11] = system: SR leukemia
[12] = system: RPMI-8226 leukemia
[13] = system: OVCAR-8 ovarian
[14] = system: OVCAR-5 ovarian
[15] = system: SK-OV-3 ovarian
[16] = system: IGROV1 ovarian
[17] = system: OVCAR-3 ovarian
[18] = system: HS 578T breast
[19] = system: NCI/ADR-RES ovarian
[20] = system: OVCAR-4 ovarian

Compound: CCOc1ccc(-n2nc(C(=O)NCc3ccccc3OC)nc2-c2cc(OC)c(OC)c(OC)c2)cc1
- growth [1]: 41.5%
- growth [2]: 41.3%
- growth [3]: 39.7%
- growth [4]: -2.66% (active)
- growth [5]: 46.5%
- growth [6]: 19.6%
- growth [7]: 25.9%
- growth [8]: 30%
- growth [9]: 39.7%
- growth [10]: 0.381% (active)
- growth [11]: 35.9%
- growth [12]: 26.9%
- growth [13]: 43.7%
- growth [14]: 74.2%
- growth [15]: 67.1%
- growth [16]: 43.7%
- growth [17]: 49.4%
- growth [18]: 55.1%
- growth [19]: 27.8%

Compound: O=C(CCl)NNc1nccc(Nc2ccc(S(=O)(=O)Nc3ccncc3)cc2)n1
- growth [1]: 38%
- growth [2]: 62.2%
- growth [3]: 23.8%
- growth [4]: 63.3%
- growth [5]: 74.6%
- growth [6]: 37.7%
- growth [7]: 30.4%
- growth [8]: 80.8%
- growth [9]: 23.8%
- growth [10]: 44%
- growth [11]: 37.1%
- growth [12]: 31.3%
- growth [13]: 60.4%
- growth [20]: 36.8%
- growth [15]: 90.5%
- growth [16]: 18.8%
- growth [17]: 24.2%
- growth [18]: 49.2%
- growth [19]: 51%

Compound: CCN(CC)c1ccc(CNc2cc(C)nc3ccccc23)cc1
- growth [1]: 84.2%
- growth [2]: 42.6%
- growth [3]: 75.4%
- growth [4]: 40%
- growth [5]: 67%
- growth [6]: 64.6%
- growth [7]: 53.2%
- growth [8]: 52.5%
- growth [9]: 70%
- growth [10]: 86.4%
- growth [11]: 50.5%
- growth [12]: 41.7%
- growth [13]: 63.2%
- growth [20]: 52%
- growth [15]: 78.3%
- growth [16]: 74.8%
- growth [17]: 63.7%
- growth [18]: 85.6%
- growth [19]: 47.7%

Compound: CO[C@H](C(=O)[C@@H](O)[C@@H](C)O)[C@@H]1Cc2cc3cc(O[C@H]4C[C@@H](O[C@H]5C[C@@H](O)[C@H](O)C(C)O5)[C@H](O)C(C)(O)O4)cc(O)c3c(O)c2C(=O)[C@H]1O[C@H]1C[C@@H](O[C@H]2C[C@@H](O[C@H]3C[C@@H](OC)[C@H](O)C(C)O3)[C@@H](O)C(C)O2)[C@H](O)C(C)O1 (stereo partly specified)
- growth [1]: -54.9% (active)
- growth [2]: 34.7%
- growth [3]: 20.5%
- growth [4]: 41.7%
- growth [5]: 37%
- growth [6]: 25.9%
- growth [7]: 68.9%
- growth [8]: -30.9% (active)
- growth [9]: 54.5%
- growth [10]: 37.9%
- growth [11]: 24%
- growth [12]: 26.7%
- growth [13]: 24.3%
- growth [20]: 42.2%
- growth [15]: 17.3%
- growth [16]: 32.6%
- growth [17]: 21.7%
- growth [18]: 26.4%
- growth [19]: 102%

Compound: O=C1c2ccccc2C(=O)c2c1c(C(=O)NCc1ccccc1)c1ccccn21
- growth [1]: 87.8%
- growth [2]: 105%
- growth [3]: 107%
- growth [4]: 89.8%
- growth [5]: 97.2%
- growth [6]: 103%
- growth [7]: 91.7%
- growth [8]: 95.6%
- growth [9]: 90.2%
- growth [10]: 96.3%
- growth [11]: 90.9%
- growth [12]: 95.8%
- growth [13]: 93.9%
- growth [20]: 105%
- growth [15]: 102%
- growth [16]: 97.8%
- growth [17]: 116%
- growth [18]: 97.9%
- growth [19]: 103%

Compound: N#CSc1c[nH]c2cccc(/C=C/C(=O)/C=C(O)/C=C/c3cccc4[nH]cc(SC#N)c34)c12
- growth [1]: -58.8% (active)
- growth [2]: -23.9% (active)
- growth [3]: -71.2% (active)
- growth [4]: -87.3% (active)
- growth [5]: -44.8% (active)
- growth [6]: -85.6% (active)
- growth [7]: -70% (active)
- growth [8]: -12.7% (active)
- growth [9]: -22.1% (active)
- growth [10]: -39% (active)
- growth [11]: 0.385% (active)
- growth [12]: -28.9% (active)
- growth [13]: -34.2% (active)
- growth [20]: -20.1% (active)
- growth [15]: -24% (active)
- growth [16]: -37.4% (active)
- growth [17]: -17.6% (active)
- growth [18]: 22.8%
- growth [19]: 39.9%

Compound: CN1C(=O)/C(=C/c2ccc(C(=O)Nc3ncc(Cc4cccc(Cl)c4)s3)cc2)SC1=S
- growth [1]: 91.7%
- growth [2]: 55.9%
- growth [3]: 84.2%
- growth [4]: 55.6%
- growth [5]: 56%
- growth [6]: 33.2%
- growth [7]: 26.3%
- growth [8]: 74.9%
- growth [9]: 69.3%
- growth [10]: 52.4%
- growth [11]: 85.2%
- growth [12]: 60.8%
- growth [13]: 64.1%
- growth [20]: 52.9%
- growth [15]: 72.1%
- growth [16]: 61.9%
- growth [17]: 69%
- growth [18]: 74.6%
- growth [19]: 56.9%

Compound: Nc1nc(N)c2c(n1)NC(c1cccc(Nc3ccnc4cc(C(F)(F)F)ccc34)c1)CC(c1ccc(Br)cc1)=N2 (stereo unspecified)
- growth [1]: 52.4%
- growth [2]: 51.5%
- growth [3]: 63%
- growth [4]: 62.2%
- growth [5]: 96.8%
- growth [6]: 82%
- growth [7]: 48.6%
- growth [9]: 17%
- growth [10]: 9.24% (active)
- growth [11]: 0.0412% (active)
- growth [12]: 5.34% (active)
- growth [13]: 66%
- growth [14]: 107%
- growth [20]: 77.5%
- growth [15]: 57.2%
- growth [16]: 58.8%
- growth [17]: 38.1%
- growth [18]: 68.4%
- growth [19]: 56.5%

Compound: C=C(c1ccc(OC)c(/C=C/C(=O)c2ccc3c(c2)OCO3)c1)c1cc(OC)c(OC)c(OC)c1
- growth [1]: 32.1%
- growth [2]: 23.4%
- growth [3]: 8.55% (active)
- growth [4]: 23.4%
- growth [5]: 23%
- growth [6]: -26.5% (active)
- growth [7]: 11.6%
- growth [9]: 13.3%
- growth [10]: 11.1%
- growth [11]: 6.41% (active)
- growth [12]: 11.7%
- growth [13]: 6.09% (active)
- growth [14]: 36.6%
- growth [20]: 38.9%
- growth [16]: 35.2%
- growth [17]: 1.16% (active)
- growth [18]: 40.8%
- growth [19]: 5.57% (active)

Compound: CCN(CC)CCN1C(=O)c2cccc3c(/C=C/CN4C(=O)c5cccc6cccc(c56)C4=O)ccc(c23)C1=O
- growth [1]: 108%
- growth [2]: 106%
- growth [3]: 96.1%
- growth [4]: 82%
- growth [5]: 129%
- growth [6]: 96.8%
- growth [7]: 89%
- growth [9]: 25.4%
- growth [10]: 62.8%
- growth [11]: 38.6%
- growth [12]: 26.5%
- growth [13]: 92.1%
- growth [14]: 94.4%
- growth [20]: 102%
- growth [15]: 112%
- growth [16]: 90.1%
- growth [17]: 108%
- growth [18]: 84.8%
- growth [19]: 99.8%

Compound: CCn1c(-c2cc3c([nH]c4ccccc43)c(-c3cccc(O)c3)n2)n[nH]c1=S
- growth [1]: -22.2% (active)
- growth [2]: 56.9%
- growth [3]: 63.6%
- growth [4]: 47.3%
- growth [5]: 9.38% (active)
- growth [6]: 61.1%
- growth [7]: 47.9%
- growth [9]: 28%
- growth [10]: 25.6%
- growth [11]: -3.76% (active)
- growth [12]: 19.3%
- growth [13]: 40.8%
- growth [14]: 98.1%
- growth [20]: 54.8%
- growth [15]: 55.8%
- growth [16]: 53.7%
- growth [17]: 28.9%
- growth [18]: 28.1%
- growth [19]: 64.8%

Compound: CCNC(=O)Oc1ccc(/C(=C(/CC)Cc2ccccc2)c2ccc(OCCN3CCCC3)cc2)cc1
- growth [1]: 108%
- growth [2]: 88.3%
- growth [3]: 92.7%
- growth [4]: 83.5%
- growth [5]: 91.2%
- growth [6]: 95.1%
- growth [7]: 96.8%
- growth [9]: 87.2%
- growth [10]: 75.9%
- growth [11]: 75.5%
- growth [12]: 77.7%
- growth [13]: 94.1%
- growth [14]: 94.6%
- growth [20]: 93.3%
- growth [15]: 88.5%
- growth [16]: 91.5%
- growth [17]: 96.9%
- growth [18]: 93.5%
- growth [19]: 97.9%

Compound: COc1ccc(C(=O)/C=C/c2ccc(Cl)cc2)cc1S(=O)(=O)Nc1c(N)nc(SC)[nH]c1=O
- growth [1]: 95.8%
- growth [2]: 85.2%
- growth [3]: 16.8%
- growth [4]: 51.6%
- growth [5]: 79.6%
- growth [6]: 82.1%
- growth [7]: 68.5%
- growth [9]: 9.03% (active)
- growth [10]: 59.8%
- growth [11]: 9.2% (active)
- growth [12]: 10%
- growth [13]: 10.8%
- growth [14]: 86.3%
- growth [20]: 66.7%
- growth [15]: 97.4%
- growth [16]: 40.1%
- growth [17]: 10.1%
- growth [18]: 81.4%
- growth [19]: 97.5%

Compound: COc1ccc(C#Cc2ccc(=O)oc2-c2cc(OC)c(OC)c(OC)c2)cc1O
- growth [1]: 61.6%
- growth [2]: 79.8%
- growth [3]: 58%
- growth [4]: 37.9%
- growth [5]: 81.8%
- growth [6]: 62%
- growth [7]: 22.8%
- growth [9]: 18.5%
- growth [10]: 15.1%
- growth [11]: 13.7%
- growth [12]: 18.2%
- growth [13]: 69.6%
- growth [14]: 43%
- growth [20]: 69%
- growth [15]: 47.2%
- growth [16]: 37.5%
- growth [17]: -4.92% (active)
- growth [18]: 54.5%

Compound: Cc1ccnc(Nc2ccc([N+](=O)[O-])c(NCCN3CCOCC3)n2)c1
- growth [1]: 51.5%
- growth [2]: 96.4%
- growth [3]: 36.6%
- growth [4]: 34.2%
- growth [5]: 79.4%
- growth [6]: 38.6%
- growth [7]: 65.6%
- growth [9]: 7.5% (active)
- growth [10]: 11.7%
- growth [11]: 9.97% (active)
- growth [12]: 26.1%
- growth [13]: 34.8%
- growth [14]: 99.1%
- growth [20]: 59.4%
- growth [15]: 62.1%
- growth [17]: 26.1%
- growth [18]: 38.3%
- growth [19]: 43.9%

Compound: C[C@@H]1O[C@@H](O[C@@H]2C[C@H](c3ccc4c(c3O)C(=O)C3=C(C4=O)[C@@]4(O)C(=O)C[C@](C)(O)C[C@@]4(O)C=C3)O[C@H](C)[C@H]2O)CC[C@@H]1O[C@H]1C[C@@H](O)[C@H](O)[C@@H](C)O1
- growth [1]: 110%
- growth [2]: 98%
- growth [3]: 98.4%
- growth [4]: 82.8%
- growth [5]: 97.4%
- growth [6]: 90.8%
- growth [7]: 93.3%
- growth [9]: 90.5%
- growth [10]: 86.6%
- growth [11]: 89.6%
- growth [12]: 95.3%
- growth [13]: 98.2%
- growth [14]: 110%
- growth [20]: 87.1%
- growth [15]: 111%
- growth [16]: 96.4%
- growth [17]: 98.1%
- growth [18]: 105%
- growth [19]: 97%
